This note sets out measurements from PubChem BioAssay (NCATS).

Structures are written as SMILES. A number with no mark means an inactive call. Results filed as inconclusive are left out. Activity calls are given as the source filed them. Unless noted, calls come from the whole dose curve; as a rule, active = well fitted curve in the direction sought with a large enough effect; inconclusive = small, poorly fitted or top-dose-only effect, or another doubt; inactive = no such curve, though single readings can be large; an effect the other way counts as inactive or inconclusive.

Assay [1] concerns the target Glucocorticoid receptor (Homo sapiens) (UniProt P04150). In words: qHTS assay for small molecule antagonists of glucocorticoid receptor signaling (AID 588533; active = well fitted inhibition curve with a large enough effect in the signal ratio, with a control signal flat, not every such curve was filed as active; the % refers to the signal ratio;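 note: cells stimulated with 2 nM dexamethasone as agonist; potency is the fitted concentration of half-maximal effect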). The method, boiled down: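 Antagonist-mode qHTS: compound titrations added to GRE-bla HeLa cells, then dexamethasone 2 nM final; 18 h, 37 C. CCF4 FRET fluorescence normalized to dexamethasone and DMSO; IC50 from Hill fit.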
For orientation: In qHTS, concentration-response curves come from the screen itself.

For assay [2], the target named is Peroxisome proliferator-activated receptor gamma (Homo sapiens) (UniProt P37231). As to the kind of experiment: qHTS assay for small molecule antagonists of peroxisome proliferator-activated receptor gamma signaling (AID 588537; active = well fitted inhibition curve with a large enough effect in the signal ratio, with a control signal flat, not every such curve was filed as active; the % refers to the signal ratio; note: potency is the fitted concentration of half-maximal effect). The method, boiled down:
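HEK293 cells, PPAR-gamma-UAS-bla, 3000/well. Pre-incubation 6-6.5 h, 37 C. Compound titration with rosiglitazone 50 nM final, 16 h. CCF4 dye, 2 h RT, dual-emission fluorescence.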

The target of assay [3] is Vitamin D3 receptor (Homo sapiens) (UniProt P11473). In words: qHTS assay for small molecule agonists of vitamin D receptor signaling (AID 588543; calls by dose curve; note: potency is the fitted concentration of half-maximal effect). Put shortly: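 β-lactamase reporter, VDR-UAS-bla HEK293T, agonist mode. Cells plated 5 h at 37 °C, compound titration 16 h at 37 °C, CCF4 dye 2 h RT, ratio 460/530 nm. Hill fit → EC50, efficacy vs 50 nM 1α,25-(OH)2D3.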
Sequence of Vitamin D3 receptor (Homo sapiens) (P11473 whole entry, looked up): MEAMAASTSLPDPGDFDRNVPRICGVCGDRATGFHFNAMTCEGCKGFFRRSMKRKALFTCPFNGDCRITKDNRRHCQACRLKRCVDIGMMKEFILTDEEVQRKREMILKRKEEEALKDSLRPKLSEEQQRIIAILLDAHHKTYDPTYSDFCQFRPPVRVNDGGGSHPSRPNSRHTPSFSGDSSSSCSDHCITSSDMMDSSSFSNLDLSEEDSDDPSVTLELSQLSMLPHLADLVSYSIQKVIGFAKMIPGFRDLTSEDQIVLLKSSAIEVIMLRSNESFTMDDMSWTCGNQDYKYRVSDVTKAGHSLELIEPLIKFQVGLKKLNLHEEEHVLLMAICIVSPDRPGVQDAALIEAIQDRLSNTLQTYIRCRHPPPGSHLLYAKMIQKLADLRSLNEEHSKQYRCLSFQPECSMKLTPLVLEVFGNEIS
The target in assay [4] is Thyroid hormone receptor beta (Homo sapiens) (UniProt P10828). As to the kind of experiment: qHTS assay for small molecule agonists of thyroid hormone receptor beta signaling (AID 588545; calls by dose curve; note: potency is the fitted concentration of half-maximal effect). The method, boiled down:
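Agonist activity was read as beta-lactamase CCF4 fluorescence (405 ex, 460/530 em), scaled between DMSO (0%) and 10 nM T3 (100%), then Hill-fitted for EC50 and efficacy. HEK 293 TR-UAS-bla cells in 2% charcoal/dextran FBS medium were exposed 18 h at 37 C.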

The nature of assay [5]: qHTS assay for small molecule activators of the p53 signaling pathway (AID 651743; active = well fitted activation curve with a large enough effect in the signal ratio, not every such curve was filed as active; the % refers to the signal ratio; note: potency is the fitted concentration of half-maximal effect). The note with it: HCT-116 p53RE-bla, beta-lactamase FRET ratio, 16 h; activation: stronger effect = higher value. Put shortly: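 Here HCT-116 cells with an integrated p53-responsive beta-lactamase gene were incubated with compounds (16 hours, 37 C) after a 5-hour plating period; beta-lactamase activity was detected as fluorescence intensity via B/G FRET substrate.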

The nature of assay [6]: qHTS assay for small molecule activators of the nuclear factor-kappa B (NF-kB) signaling pathway (AID 651749; active = well fitted activation curve with a large enough effect in the signal ratio; the % refers to the signal ratio; note: potency is the fitted concentration of half-maximal effect). The note with it: NF-kB-bla ME-180 cells, beta-lactamase FRET ratio, 16 h; activation: stronger effect = higher value. The method, boiled down: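 Beta-lactamase reporter expression, controlled by NF-kB response elements in ME-180 cells, was quantified fluorometrically via FRET disruption; cells at 2,000/well had been incubated with 23 nL test compound for 16 hr.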

A short description of assay [7]: qHTS assay for environmental chemicals that activate the Aryl hydrocarbon Receptor (AhR) signaling pathway (AID 651777). Note: % of control where 0% means no effect; nearly all actives have a fitted effect of over 15% in size. The note with it: 1A2-DRE human hepatoma cells, luciferase, 24 h; activation: stronger effect = higher value. Put shortly: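 Measured luciferase activity, read 30 min after One-Glo addition at room temperature, from human hepatoma cells bearing a dioxin response element–CYP1A2 promoter reporter and exposed to compound for 24 hr at 37 C.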

Assay [8] deals with Peroxisome proliferator-activated receptor alpha (Homo sapiens) (UniProt Q07869). As to the kind of experiment: qHTS assay for small molecule agonists of the peroxisome proliferator-activated receptor alpha (PPARalpha) signaling pathway (AID 651778). Note: % of control where 0% means no effect. The conditions noted are these: PathHunter PPARalpha complementation, chemiluminescence, 6 h; stronger effect = higher value. The method, boiled down:
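Cells plated at 2,000/well and held overnight at 37 C, 5% CO2, then compound added by pin tool for 6 hr; after PathHunter detection reagent and 60 min at room temperature, chemiluminescence from enzyme complementation was read.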

Assay [9] is described as follows: qHTS assay for small molecule agonists of the antioxidant response element (ARE) signaling pathway measured by Nrf2-dependant transcriptional activity - cell viability counter screen (AID 720653; active = well fitted curve in the direction sought with a large enough effect in the repeat runs; an effect the other way counts as inactive or inconclusive; note: % is set by controls: 0 for no effect and ±100 for the full control effect). The conditions noted are these: ARE-bla HepG2 viability, CellTiter-Glo ATP luminescence, 16 h; max response: stronger effect = lower value. The method, boiled down: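 ARE-bla HepG2 cells (2,000/well) rested 5 hrs at 37C/5% CO2, then exposed to compounds in DMSO for 16 hrs. Viability was read in the same wells as intracellular ATP by luminescence, 30 min at room temperature after reagent addition.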

Assay [10] can be described thus: qHTS assay for cell viability of the p53RE-bla HCT-116 cell line (AID 743292). Note: % is set by controls: 0 for no effect and ±100 for the full control effect; nearly all actives have a fitted effect of over 55% in size. Put shortly:
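Intracellular ATP of p53RE-bla HCT-116 cells measured by luciferase luminescence following 16 h compound incubation at 37 C; DMSO-only wells served as vehicle controls.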

Assay [11] concerns the target Nuclear receptor subfamily 1 group I member 2 (Rattus norvegicus) (UniProt Q9R1A7). As to the kind of experiment: qHTS assay for small molecule activators of the rat pregnane X receptor (rPXR) signaling pathway (AID 651751; call rule not given here; note: 0% is about no effect). The note with it: rPXR reporter cells, luciferase (One-Glo), 24 h.
Assay [12] is described as follows: qHTS assay for small molecule activators of the human pregnane X receptor (PXR) signaling pathway (AID 720659; call rule not given here; note: 0% is about no effect).

Sequence of Peroxisome proliferator-activated receptor gamma (Homo sapiens) (P37231 whole entry, looked up): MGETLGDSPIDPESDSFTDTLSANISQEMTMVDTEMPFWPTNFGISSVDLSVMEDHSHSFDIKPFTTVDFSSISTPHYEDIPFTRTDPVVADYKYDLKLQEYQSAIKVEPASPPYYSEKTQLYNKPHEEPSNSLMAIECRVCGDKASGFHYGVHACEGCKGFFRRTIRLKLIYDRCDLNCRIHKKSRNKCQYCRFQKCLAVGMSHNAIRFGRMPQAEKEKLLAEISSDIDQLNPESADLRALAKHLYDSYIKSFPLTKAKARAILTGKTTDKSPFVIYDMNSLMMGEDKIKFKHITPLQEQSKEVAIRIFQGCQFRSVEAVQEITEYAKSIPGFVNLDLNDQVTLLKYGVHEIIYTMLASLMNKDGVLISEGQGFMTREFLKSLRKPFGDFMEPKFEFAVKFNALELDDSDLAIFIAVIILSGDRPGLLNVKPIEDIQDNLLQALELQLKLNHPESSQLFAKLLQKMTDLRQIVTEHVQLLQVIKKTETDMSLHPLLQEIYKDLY
Sequence of Peroxisome proliferator-activated receptor alpha (Homo sapiens) (Q07869 whole entry, looked up): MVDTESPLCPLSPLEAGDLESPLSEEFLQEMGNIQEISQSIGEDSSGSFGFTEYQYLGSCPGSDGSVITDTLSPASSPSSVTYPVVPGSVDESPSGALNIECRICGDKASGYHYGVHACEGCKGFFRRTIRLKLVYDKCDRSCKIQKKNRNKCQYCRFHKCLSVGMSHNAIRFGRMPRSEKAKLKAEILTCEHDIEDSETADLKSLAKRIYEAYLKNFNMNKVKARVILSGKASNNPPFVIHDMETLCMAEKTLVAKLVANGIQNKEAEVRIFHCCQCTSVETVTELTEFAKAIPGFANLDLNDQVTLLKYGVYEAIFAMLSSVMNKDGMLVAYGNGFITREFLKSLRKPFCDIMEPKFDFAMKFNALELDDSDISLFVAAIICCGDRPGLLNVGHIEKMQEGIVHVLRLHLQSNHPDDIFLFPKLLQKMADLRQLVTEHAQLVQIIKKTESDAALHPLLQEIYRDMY
Sequence of Thyroid hormone receptor beta (Homo sapiens) (P10828 whole entry, looked up): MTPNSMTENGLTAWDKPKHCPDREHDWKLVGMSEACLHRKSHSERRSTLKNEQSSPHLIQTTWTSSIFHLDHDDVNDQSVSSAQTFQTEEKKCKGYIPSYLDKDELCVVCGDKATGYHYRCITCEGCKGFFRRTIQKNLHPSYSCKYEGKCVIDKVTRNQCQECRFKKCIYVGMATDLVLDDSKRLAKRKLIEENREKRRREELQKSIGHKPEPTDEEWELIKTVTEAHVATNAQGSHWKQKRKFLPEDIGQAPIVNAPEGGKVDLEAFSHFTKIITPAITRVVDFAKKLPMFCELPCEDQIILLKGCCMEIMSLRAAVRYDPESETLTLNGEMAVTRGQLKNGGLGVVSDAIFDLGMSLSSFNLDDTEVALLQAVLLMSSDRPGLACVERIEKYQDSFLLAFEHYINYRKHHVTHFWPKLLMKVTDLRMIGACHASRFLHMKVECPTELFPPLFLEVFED
Sequence of Glucocorticoid receptor (Homo sapiens) (P04150 whole entry, looked up): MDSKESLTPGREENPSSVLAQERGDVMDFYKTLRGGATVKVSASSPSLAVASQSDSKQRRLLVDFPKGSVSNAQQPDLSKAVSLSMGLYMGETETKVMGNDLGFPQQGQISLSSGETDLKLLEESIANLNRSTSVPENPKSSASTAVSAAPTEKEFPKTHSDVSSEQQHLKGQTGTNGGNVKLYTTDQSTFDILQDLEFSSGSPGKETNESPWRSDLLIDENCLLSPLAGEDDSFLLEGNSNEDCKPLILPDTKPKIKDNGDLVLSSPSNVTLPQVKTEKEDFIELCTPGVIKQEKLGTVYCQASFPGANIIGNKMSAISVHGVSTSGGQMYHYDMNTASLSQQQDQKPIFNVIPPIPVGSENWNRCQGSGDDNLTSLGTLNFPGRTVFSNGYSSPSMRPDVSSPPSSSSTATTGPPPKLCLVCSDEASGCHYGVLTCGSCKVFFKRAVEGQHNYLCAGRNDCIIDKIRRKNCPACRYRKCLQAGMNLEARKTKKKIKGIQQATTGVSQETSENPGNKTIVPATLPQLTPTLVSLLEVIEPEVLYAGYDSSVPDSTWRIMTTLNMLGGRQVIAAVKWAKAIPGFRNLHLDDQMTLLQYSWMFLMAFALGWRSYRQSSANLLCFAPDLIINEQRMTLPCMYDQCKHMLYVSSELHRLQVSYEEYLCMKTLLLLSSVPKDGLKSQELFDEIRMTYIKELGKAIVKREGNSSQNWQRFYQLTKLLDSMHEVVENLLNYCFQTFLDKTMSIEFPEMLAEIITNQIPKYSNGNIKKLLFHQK
Sequence of Nuclear receptor subfamily 1 group I member 2 (Rattus norvegicus) (Q9R1A7 whole entry, looked up): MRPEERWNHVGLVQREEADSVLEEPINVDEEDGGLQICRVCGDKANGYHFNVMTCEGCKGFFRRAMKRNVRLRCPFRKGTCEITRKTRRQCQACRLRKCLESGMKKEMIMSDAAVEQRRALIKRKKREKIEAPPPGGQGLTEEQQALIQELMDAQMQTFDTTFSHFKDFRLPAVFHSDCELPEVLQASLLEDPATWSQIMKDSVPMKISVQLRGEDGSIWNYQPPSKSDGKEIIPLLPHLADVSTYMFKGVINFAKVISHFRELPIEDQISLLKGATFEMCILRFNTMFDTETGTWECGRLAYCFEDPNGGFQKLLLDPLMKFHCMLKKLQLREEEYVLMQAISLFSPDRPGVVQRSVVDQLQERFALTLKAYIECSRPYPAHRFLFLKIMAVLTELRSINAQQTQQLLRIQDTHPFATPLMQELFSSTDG

With `C[C@@H]1Cc2c(Cl)cc(C(=O)N[C@@H](Cc3ccccc3)C(=O)O)c(O)c2C(=O)O1`, the Potency in assay [1] is 0.891 µM (active); in assay [2], 2 µM (active); in assay [3], 44.7 µM (active); in assay [4] it was 44.7 µM (active); in [5], 0.891 µM (active); in [6], 44.7 µM (active). Also, in assay [7], the activation is 8.7%. Moreover, the max response in [8] was -0.744%; in assay [9], 9.38%; in assay [11] it was -12%. Also, the outcome in assay [10] and in [12] was inactive.
